Measurements reported in PubChem BioAssay AID651793 (National Center for Advancing Translational Sciences (NCATS), 2012).
Records with an inconclusive call do not appear. Where a call stands in place of a potency, no number is given. Activity calls are given as the source filed them. Calls follow the shape of the dose curve; as a rule, active = well fitted inhibition curve with a large enough effect; inconclusive = small, poorly fitted or top-dose-only effect; inactive = flat fitted curve, though single readings scatter.

Experiment: InCell qHTS Assay for Inhibitors of the mTORC1 Signaling Pathway in WT MEF Cells: Hit Validation
Text: The mammalian target of rapamycin (mTOR) is an intracellular serine/threonine kinase Aberrant regulation of mTOR signaling plays a causative role in a number of human diseases, including cancer, benign tumors such as lymphangioleiomyomatosis (LAM) and Tuberous Sclerosis Complex (TSC), and metabolic diseases such as diabetes and obesity. This project aims to identify inhibitors of ribosomal protein S6 (rpS6) phosphorylation. The phosphorylation of rpS6 is a key event downstream of mTOR activation. The assay uses a phospho-specific antibody of phospho-rpS6 to detect inhibitors of mTOR activation. […]
For quantitative high throughput analysis of mTORC1 signaling, we developed a cell-based assay for immuno-fluorescence based detection of rpS6 phosphorylation on the Acumen Explorer that will be used a platform for the primary small molecule screen. […] The fluorescence emission from the Alexa-488 conjugated rpS6 phospho-235/236 antibody staining is selected using a […] band pass filter. Fluorescence emission from the PI stain is selected using a 575-640 nm band pass filter. The normalized phospho-S6 staining is calculated as the ratio of the integrated Alexa 488 intensity divided by the integrated PI intensity for the single concentration rapamycin control (7.5 nM) and DMSO columns. […]

| SMILES | Potency |
| --- | --- |
| Cn1cc(C2=C(c3cn(C4CCN(Cc5ccccn5)CC4)c4ccccc34)C(=O)NC2=O)c2ccccc21 | inactive |
| CCOc1ccc(NC(=O)c2cc3c(C)nn(-c4ccccc4)c3s2)cc1 | 17.9 µM (active) |
